Source: PubChem BioAssay
Luciferase inh = inhibitors of firefly (Photinus pyralis) luciferase; P08659; purified P. pyralis luciferase, luminescence, biochemical; Potency, µM (top dose mostly 115 µM), usual class: inhibitors; 76,000 compounds, 2.5% hits; also: nearly all actives have a fitted effect of over 65% in size
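Biochemical qHTS: compound (6-point titration) added to 10uM D-luciferin plus 10uM ATP in Tris acetate pH 7.5 buffer with Mg, Tween-20 and BSA, then purified enzyme at 10nM; light output imaged.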
hNpr1 antagonist = human Npr1 receptor antagonism. P16066. HEK293 hNpr1 GloSensor cGMP, ANP-stimulated luminescence. Potency, µM (highest dose often 46.3 µM), inactives show at the highest dose activity change, negative = inhibition, actives largely listed as inhibitors. 76,000 compounds, 1.6% hits; calls by dose curve; also: nearly all actives have a fitted effect of over 60% in size
Target sequence (P16066 whole entry, looked up): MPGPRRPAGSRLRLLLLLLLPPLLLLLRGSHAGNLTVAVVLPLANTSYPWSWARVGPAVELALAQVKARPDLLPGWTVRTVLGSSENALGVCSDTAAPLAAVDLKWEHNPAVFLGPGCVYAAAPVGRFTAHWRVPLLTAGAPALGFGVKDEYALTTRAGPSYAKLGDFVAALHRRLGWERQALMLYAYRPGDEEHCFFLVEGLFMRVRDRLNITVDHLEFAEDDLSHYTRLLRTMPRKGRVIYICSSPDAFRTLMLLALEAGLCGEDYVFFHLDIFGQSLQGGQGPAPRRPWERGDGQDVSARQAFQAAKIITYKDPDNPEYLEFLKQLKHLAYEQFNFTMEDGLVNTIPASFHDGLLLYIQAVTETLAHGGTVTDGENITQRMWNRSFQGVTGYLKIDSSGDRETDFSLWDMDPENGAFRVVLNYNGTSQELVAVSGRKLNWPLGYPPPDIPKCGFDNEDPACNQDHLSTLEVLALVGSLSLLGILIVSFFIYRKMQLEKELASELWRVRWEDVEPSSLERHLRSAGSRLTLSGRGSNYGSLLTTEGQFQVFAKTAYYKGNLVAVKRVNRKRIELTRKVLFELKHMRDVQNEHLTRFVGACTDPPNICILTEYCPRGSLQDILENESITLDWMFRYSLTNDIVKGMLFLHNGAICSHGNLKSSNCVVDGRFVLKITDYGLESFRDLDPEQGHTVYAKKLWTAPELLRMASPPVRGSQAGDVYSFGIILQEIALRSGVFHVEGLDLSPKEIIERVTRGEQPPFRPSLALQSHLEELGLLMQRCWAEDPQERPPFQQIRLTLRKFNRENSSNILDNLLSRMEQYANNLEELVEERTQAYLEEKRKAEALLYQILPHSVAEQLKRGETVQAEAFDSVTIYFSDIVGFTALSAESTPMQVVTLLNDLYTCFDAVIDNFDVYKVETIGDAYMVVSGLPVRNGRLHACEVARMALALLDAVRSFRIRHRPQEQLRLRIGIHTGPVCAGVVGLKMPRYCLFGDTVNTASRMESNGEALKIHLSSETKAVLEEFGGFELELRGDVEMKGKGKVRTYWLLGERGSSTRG
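HEK293 cells stably expressing human Npr1 and cGMP GloSensor pGS-40F, loaded 2 h with 2% GloSensor reagent, given compound 30 min at room temperature. Luminescence read before and 20 min after 0.1 nM hNppA.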
NIH3T3 tox = kills NIH 3T3 cells. NIH 3T3 viability, CellTiter-Glo ATP luminescence, 48-72 h. Potency, µM (doses to about 96.7 µM), without a hit: top-dose activity change, negative = cytotoxicity, usual class: inhibitors. 94,000 compounds, 4.3% hits. AID 1345082; also: nearly all actives have a fitted effect of over 55% in size
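Cells were seeded at 400 per well, treated with pin-transferred compound, and kept 48 or 72 hr at 37 °C before CellTiter-Glo addition and luminescence imaging of cellular ATP.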
HEK cytotox = HEK 293 cell cytotoxicity; HEK 293 viability, ATP luminescence (CellTiter-Glo), 48-72 h; Potency, µM (top dose mostly 115 µM), inactives show at the top dose activity change, negative = cytotoxicity, usual class: inhibitors; 94,000 compounds, 6.6% hits; AID 1345083; also: nearly all actives have a fitted effect of over 60% in size
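CellTiter-Glo luminescence (cellular ATP) was read after 48 or 72 hr of compound exposure at 37 degree Celsius. Cells were HEK 293 plated at 250 cells/well.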
Starred values were filed as active, the others as inactive; i = inactive; ? = inconclusive; . = not tested or not shown; ! = not confirmed by another sample; [ ] = another dose, or the depositor's remark. The list is not random: actives were taken first. Their share in the collection is about 11%. Unless noted, calls follow the shape of the dose curve; as a rule, active = well fitted curve in the direction sought with a large enough effect; inconclusive = small, poorly fitted or top-dose-only effect, or another doubt; inactive = no such curve, though single readings can be large; an effect the other way counts as inactive or inconclusive. % is scaled to controls: 0 for no effect and ±100 for the full control effect; potency is read from the fitted curve at half-maximal effect.

SMILES | Luciferase inh | hNpr1 antagonist | NIH3T3 tox | HEK cytotox
Cc1cccc(-c2nc3ccc(C(=O)NC4CC4)cc3o2)n1 | . | . | ? | 45µM*
CC1(c2ccccc2)N(Cc2ccccc2F)C(=O)OC12CCN(Cc1cccnc1)CC2 (stereo unspecified) | i | -1% | ? | ?
O=C(Nc1ccc2c(c1)OCCO2)N1CCCC1c1nc(CCOCC2CCCC2)no1 (stereo unspecified) | ? | 0% | -23% | ?
Cc1nn(-c2ccccc2)c2c1C(C)N(CC1CN(C(=O)c3ccccc3Cl)C1)C2=O (stereo unspecified) | . | . | ? | 50µM*
COc1ccc2[nH]cc(CCNC(=O)C3Cn4cccc4C(=O)N3Cc3cccnc3)c2c1 (stereo unspecified) | i | -1% | ? | 89µM*
Fc1cccc(-c2cnc([C@@H]3COCCN3Cc3ccc(Cl)cc3)[nH]2)c1 | i | ? | ? | 79µM*
CCNC(=O)[C@@H]1CCCN1[C@@H](C(=O)NC)c1ccc(OC)cc1 | i | 0%[70.6 µM] | -1%[138 µM] | -3%[172 µM]
COc1ccccc1-c1nnc2ccc(C(=O)NCc3ccccn3)cn12 | . | . | i | 1%
COc1ccc(NC(=O)O[C@@H]2CO[C@H]3[C@@H]2OC[C@@H]3NS(=O)(=O)c2ccc(Cl)cc2)cc1 | ? | -7% | ? | -19%
c1ccc(-c2noc(-c3cncnc3N3CCSCC3)n2)cc1 | ? | -7% | -15% | 45µM*
COc1ccccc1-c1cccc(C(=O)N2CCN([S+](=O)([O-])c3ccccc3)CC2)c1 | . | . | ? | 32µM*
Cc1noc(C)c1COc1ccc(C(=O)N[C@@H]2CN(C(=O)Nc3cccc(C(F)(F)F)c3)CCC[C@H]2O)cc1 | i | -5% | ? | ?
CCCn1cc(CNC(=O)c2ccc3c(c2)n(CC)c(=O)c2ccnn23)c(C)n1 | i | 0% | ? | 79µM*
CC(C)N1CCC2(CC1)CN(C(=O)Cc1cccc(F)c1)Cc1ccccc1O2 | i | -1% | ? | ?
CCN1c2cc(C(=O)Nc3ccc(C(C)C)cc3)ccc2C(=O)N2CCCCC21 (stereo unspecified) | ? | 4% | ? | 18µM*
NC1CCCCN(C(=O)CCn2cc(Cl)cn2)C1 (stereo unspecified) | i | 5% | 1% | -2%
CC(C)C[C@@H]1N[C@H](C(=O)N2CCCC2)Cc2cn(Cc3nccn3C)c3cccc1c23 | i | 2%[70.6 µM] | -27%[174 µM] | ?
COc1ccccc1Cn1c(=O)c(C(=O)N2CCN(C(=O)Nc3ccccc3)CC2)nc2cccnc21 | . | . | -24% | 1%
Cc1ccc2nc(CO[C@H]3CN(C(=O)C4CCOCC4)C[C@H]3F)[nH]c2c1 | i | -3%[70.6 µM] | 3%[138 µM] | -8%[172 µM]
O=C(C1CCOCC1)N1CC(Oc2cccc(-c3nc(-c4ccccc4)no3)c2)C1 | 18µM* | 4% | ? | ?
Cc1ccc(CN(C(=O)c2ccco2)c2ccc(CC(=O)NCc3ccccc3)cc2)cc1 | i | -18% | ? | 35µM*
COc1ncccc1-c1n[nH]c2c1CC(=O)N(Cc1ccccc1)C2 | i | -8%[70.6 µM] | 25µM* | -20%[172 µM]
COC(=O)[C@@H]1Cc2ncn(C)c2CN1S(=O)(=O)c1ccc2ccccc2c1 | i | 0%[70.6 µM] | 79µM* | -7%[172 µM]
Cc1cc(-c2cnc3[nH]cc(CC(N)=O)c3c2)ccn1 | i | 0%[70.6 µM] | ? | -27%[230 µM]
COCCN1C(=O)c2ccccc2C(C(=O)Nc2nnc(CC(C)C)s2)C12CCCC2 (stereo unspecified) | i | -2% | -10% | -6%
SMILES | Luciferase inh | hNpr1 antagonist | NIH3T3 tox | HEK cytotox
COC(=O)[C@@H]1Cc2ncn(C(C)C)c2CN1C(=O)c1ccc(C(F)(F)F)cc1 | i | 3%[70.6 µM] | -13%[174 µM] | i
COc1ccc(CCC(=O)N2CCC(Oc3ccc(-c4noc(C)n4)cc3)C2)cc1 (stereo unspecified) | 40µM* | -29% | -24% | ?
COc1ccc(CC(=O)N2CCC3(C2)C(=O)N(CCc2ccccc2)c2ccccc23)cc1 (stereo unspecified) | i | 0% | ? | 40µM*!
O=C(NC1CCN(c2ccc3nnc(C4CC4)n3n2)C1)c1ccc(Cl)nc1 (stereo unspecified) | . | . | -24% | 2%
CN(Cc1ccccc1C(F)(F)F)C(=O)c1ccccc1 | i | 23%[70.6 µM] | -16%[138 µM] | ?
Cc1nnc(-c2cc(-c3ccccc3Oc3ccccc3)ccn2)n1C | i | 4%[70.6 µM] | ? | 89µM*
O=C(Cc1c[nH]c2ncc(-c3cccnc3)cc12)NCCc1ccccc1 | i | -12%[70.6 µM] | 22µM* | ?
